Our source for the residual activity values is ChEMBL document CHEMBL2218924, “A broad activity screen in support of a chemogenomic map for kinase signalling research and drug discovery” (Biochem J, 2013).

Assay [1] concerns the target T1, Ephrin type-A receptor 3 (Homo sapiens) (UniProt P29320).
T1 sequence (whole entry): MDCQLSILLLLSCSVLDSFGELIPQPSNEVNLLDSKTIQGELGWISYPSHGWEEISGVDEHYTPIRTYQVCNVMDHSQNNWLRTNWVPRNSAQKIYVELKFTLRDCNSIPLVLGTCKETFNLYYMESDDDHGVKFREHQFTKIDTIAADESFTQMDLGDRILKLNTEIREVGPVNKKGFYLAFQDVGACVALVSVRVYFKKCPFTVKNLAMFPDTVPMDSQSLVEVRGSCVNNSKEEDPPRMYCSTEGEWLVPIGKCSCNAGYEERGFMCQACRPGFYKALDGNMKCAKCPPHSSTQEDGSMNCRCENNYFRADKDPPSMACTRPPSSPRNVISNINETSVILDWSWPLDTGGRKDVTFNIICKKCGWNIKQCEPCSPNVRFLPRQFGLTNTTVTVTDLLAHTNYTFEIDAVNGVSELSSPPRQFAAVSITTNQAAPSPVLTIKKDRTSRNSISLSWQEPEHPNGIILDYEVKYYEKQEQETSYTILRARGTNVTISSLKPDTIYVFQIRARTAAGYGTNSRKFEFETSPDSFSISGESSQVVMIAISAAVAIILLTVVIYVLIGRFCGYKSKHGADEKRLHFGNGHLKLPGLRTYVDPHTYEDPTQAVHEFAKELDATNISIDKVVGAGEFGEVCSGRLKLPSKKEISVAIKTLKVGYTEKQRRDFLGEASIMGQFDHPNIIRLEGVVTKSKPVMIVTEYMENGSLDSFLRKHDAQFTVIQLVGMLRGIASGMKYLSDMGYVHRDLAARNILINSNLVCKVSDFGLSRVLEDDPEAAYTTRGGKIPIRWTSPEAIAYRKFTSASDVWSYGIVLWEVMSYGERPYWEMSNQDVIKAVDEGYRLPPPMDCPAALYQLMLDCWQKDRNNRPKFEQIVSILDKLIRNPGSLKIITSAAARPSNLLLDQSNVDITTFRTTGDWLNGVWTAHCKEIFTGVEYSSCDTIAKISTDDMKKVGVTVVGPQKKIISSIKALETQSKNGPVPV
The settings on record: at 10 µM.

Assay [2] addresses Ephrin type-A receptor 4 (Homo sapiens) (UniProt P54764). The settings on record: at 1 µM.
The target is the same in assay [3]. The settings on record: at 10 µM.
Assay [4] concerns the target Ephrin type-A receptor 5 (Homo sapiens) (UniProt P54756). The settings on record: at 1 µM.
Assay [5] shares this target. The following applies: at 10 µM.
Assay [6] addresses Ephrin type-A receptor 7 (Homo sapiens) (UniProt Q15375). The settings on record: at 1 µM.
The target is the same in assay [7]. The settings on record: at 10 µM.
Assay [8] concerns the target T2, Ephrin type-A receptor 8 (Homo sapiens) (UniProt P29322).
T2 sequence (whole entry): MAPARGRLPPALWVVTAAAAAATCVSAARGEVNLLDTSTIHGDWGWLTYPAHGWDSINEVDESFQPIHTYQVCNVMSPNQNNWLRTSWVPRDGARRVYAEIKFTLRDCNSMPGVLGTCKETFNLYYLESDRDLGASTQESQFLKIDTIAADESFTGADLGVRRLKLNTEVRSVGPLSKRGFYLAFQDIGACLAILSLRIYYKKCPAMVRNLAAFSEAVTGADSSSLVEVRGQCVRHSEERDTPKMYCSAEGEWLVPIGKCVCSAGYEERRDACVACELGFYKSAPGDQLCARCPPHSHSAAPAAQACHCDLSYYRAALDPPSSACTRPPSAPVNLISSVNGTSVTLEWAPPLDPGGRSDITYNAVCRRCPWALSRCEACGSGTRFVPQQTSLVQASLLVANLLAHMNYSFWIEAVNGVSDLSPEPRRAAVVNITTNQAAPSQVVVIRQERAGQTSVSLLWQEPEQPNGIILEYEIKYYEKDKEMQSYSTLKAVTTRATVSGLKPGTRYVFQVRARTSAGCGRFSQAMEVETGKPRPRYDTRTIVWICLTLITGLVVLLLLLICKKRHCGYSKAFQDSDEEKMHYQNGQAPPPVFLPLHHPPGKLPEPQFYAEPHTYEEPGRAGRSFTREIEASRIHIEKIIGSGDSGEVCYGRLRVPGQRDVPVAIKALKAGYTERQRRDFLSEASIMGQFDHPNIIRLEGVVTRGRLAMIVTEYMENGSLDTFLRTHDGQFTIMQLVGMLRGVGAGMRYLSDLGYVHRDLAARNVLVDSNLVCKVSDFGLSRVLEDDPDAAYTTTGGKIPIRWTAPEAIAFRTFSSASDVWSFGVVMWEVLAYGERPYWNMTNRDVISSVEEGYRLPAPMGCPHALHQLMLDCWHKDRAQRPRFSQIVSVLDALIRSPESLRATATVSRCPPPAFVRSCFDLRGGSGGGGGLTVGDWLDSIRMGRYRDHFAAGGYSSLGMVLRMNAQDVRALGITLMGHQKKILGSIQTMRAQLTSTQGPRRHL
The settings on record: at 1 µM.

For assay [9], the target named is T2, Ephrin type-A receptor 8 (Homo sapiens). The following applies: at 10 µM.

Sequence of Ephrin type-A receptor 7 (Homo sapiens) (Q15375 28-998 limits assumed): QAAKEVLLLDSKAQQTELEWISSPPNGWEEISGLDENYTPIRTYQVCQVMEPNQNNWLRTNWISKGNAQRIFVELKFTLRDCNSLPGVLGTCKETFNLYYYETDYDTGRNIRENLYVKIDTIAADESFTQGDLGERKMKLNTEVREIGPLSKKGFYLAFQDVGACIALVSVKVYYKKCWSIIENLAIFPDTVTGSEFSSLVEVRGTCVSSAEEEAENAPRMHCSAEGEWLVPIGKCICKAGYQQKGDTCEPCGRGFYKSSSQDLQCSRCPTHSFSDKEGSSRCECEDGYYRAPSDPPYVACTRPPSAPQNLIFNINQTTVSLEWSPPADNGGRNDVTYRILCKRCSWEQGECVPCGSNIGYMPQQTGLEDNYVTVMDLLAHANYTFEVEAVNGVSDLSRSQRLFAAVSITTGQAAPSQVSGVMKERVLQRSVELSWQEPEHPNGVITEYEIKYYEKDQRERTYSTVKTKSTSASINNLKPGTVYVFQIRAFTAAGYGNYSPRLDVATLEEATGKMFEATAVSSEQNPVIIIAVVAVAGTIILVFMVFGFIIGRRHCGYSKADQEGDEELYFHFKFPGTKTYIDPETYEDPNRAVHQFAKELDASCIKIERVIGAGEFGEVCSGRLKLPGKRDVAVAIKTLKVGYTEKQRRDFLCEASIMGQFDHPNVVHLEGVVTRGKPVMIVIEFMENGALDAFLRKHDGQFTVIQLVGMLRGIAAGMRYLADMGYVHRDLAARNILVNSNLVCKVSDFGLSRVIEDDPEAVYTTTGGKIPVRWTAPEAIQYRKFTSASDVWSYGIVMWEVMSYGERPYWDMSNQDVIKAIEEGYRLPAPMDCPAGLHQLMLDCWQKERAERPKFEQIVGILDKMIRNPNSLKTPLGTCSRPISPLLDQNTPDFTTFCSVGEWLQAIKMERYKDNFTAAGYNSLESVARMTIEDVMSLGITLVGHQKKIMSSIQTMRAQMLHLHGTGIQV
Sequence of Ephrin type-A receptor 4 (Homo sapiens) (P54764 whole entry): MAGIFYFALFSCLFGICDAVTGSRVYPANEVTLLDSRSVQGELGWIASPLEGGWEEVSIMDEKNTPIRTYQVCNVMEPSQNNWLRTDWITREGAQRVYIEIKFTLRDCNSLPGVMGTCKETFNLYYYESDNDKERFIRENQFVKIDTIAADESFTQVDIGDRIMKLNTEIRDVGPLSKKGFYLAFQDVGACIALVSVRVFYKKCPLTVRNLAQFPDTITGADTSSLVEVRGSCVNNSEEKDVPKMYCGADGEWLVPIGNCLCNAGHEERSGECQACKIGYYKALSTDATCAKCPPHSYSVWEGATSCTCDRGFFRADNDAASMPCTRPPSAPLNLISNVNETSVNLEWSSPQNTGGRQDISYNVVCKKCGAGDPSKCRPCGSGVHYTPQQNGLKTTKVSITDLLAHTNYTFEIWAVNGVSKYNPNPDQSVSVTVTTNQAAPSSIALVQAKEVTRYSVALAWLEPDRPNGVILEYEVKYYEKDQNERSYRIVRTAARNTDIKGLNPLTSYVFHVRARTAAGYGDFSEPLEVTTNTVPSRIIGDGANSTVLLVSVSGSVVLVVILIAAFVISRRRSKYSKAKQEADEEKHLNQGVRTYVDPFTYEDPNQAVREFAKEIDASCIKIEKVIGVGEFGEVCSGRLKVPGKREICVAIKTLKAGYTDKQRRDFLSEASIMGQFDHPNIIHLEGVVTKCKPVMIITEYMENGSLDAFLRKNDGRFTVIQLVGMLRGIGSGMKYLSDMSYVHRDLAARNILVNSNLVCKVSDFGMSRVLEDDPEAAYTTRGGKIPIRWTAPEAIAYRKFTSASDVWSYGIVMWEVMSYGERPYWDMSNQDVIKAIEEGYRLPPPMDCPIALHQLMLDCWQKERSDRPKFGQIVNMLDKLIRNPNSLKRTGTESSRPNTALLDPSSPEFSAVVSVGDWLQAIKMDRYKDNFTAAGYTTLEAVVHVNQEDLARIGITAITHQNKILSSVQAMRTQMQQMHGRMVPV
Sequence of Ephrin type-A receptor 5 (Homo sapiens) (P54756 whole entry): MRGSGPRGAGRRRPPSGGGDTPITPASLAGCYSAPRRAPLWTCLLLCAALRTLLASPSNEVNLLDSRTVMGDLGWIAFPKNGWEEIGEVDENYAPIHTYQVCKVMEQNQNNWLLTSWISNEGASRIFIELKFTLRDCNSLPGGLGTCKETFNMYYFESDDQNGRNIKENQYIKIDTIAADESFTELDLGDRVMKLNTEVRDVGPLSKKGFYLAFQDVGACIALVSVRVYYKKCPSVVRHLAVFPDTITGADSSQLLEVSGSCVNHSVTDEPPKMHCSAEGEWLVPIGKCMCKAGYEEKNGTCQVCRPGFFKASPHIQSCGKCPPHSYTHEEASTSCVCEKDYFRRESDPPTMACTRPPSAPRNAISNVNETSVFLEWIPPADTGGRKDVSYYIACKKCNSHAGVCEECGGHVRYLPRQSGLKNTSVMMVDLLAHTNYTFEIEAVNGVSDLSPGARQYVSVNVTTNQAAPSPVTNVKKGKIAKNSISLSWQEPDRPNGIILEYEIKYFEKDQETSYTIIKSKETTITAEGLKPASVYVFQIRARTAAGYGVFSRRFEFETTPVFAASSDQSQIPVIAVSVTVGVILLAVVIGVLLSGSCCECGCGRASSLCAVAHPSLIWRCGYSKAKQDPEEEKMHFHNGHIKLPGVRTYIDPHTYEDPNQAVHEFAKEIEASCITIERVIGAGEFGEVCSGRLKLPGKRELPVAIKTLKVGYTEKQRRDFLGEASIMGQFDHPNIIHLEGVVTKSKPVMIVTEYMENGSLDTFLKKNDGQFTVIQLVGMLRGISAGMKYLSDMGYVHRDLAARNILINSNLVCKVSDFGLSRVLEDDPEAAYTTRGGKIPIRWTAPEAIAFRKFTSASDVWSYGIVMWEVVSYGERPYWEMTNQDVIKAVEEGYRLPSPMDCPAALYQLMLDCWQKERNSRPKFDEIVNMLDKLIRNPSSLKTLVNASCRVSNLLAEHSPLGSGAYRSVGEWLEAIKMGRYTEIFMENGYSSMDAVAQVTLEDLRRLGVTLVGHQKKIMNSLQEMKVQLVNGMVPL

The term residual activity denotes the signal under treatment as a percentage of the control signal. In the case of `CC(C)n1cnc2/c(=N/c3cccc(Cl)c3)nc(NCCO)[nH]c21`, the residual activity in assay [1] turned out to be 54%; in assay [2], 110%; in assay [3], 75%; in assay [4] it was 102%; in [5] it was 43%; in assay [6], 83%. The values for the residual activity in assay [7], in assay [8] and in assay [9] were 43%, 97% and 77%, respectively.
